The source made the active and inactive calls.
Columns and labels:
[1] = A549 cell viability effects, profiling panel, calcein-AM fluorescence, 48 h, basal (AID 1162); details: higher = more signal
[2] = adipocyte viability effects, profiling panel, cell-based, 3T3-L1 adipocytes, calcein-AM fluorescence, 48 h, basal (AID 1163); details: 3T3-L1 adipocytes viability, higher = more signal
[3] = HepG2 cell viability effects, profiling panel, calcein-AM fluorescence, 48 h, basal (AID 1164); details: higher = more signal
[4] = MM1S cell viability effects, profiling panel, calcein-AM fluorescence, 48 h, basal (AID 1165); details: higher = more signal;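 note: viability of MM1S multiple myeloma cells under basal unstimulated conditions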
[5] = basal RPMI8226 viability, no added stimulus, profiling panel, cell-based, calcein-AM fluorescence, 48 h, PK04 Diversity Set (AID 1166); details: RPMI8226 myeloma viability, higher = more signal;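 note: cells grown under basal conditions without added stimulus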
[6] = basal HepG2 mitochondrial membrane potential changes, profiling panel, cell-based, JC-1 fluorescence, 24 h, 100 nL compound (AID 1167); details: higher = more signal
[7] = basal 3T3-L1 adipocyte mitochondrial potential changes, profiling panel, cell-based, JC-1 fluorescence, 3T3-L1 adipocytes, 24 h, 100 nL compound (AID 1168); details: JC-1 mitochondrial fluorescence, higher = more signal, called active from +8 up or from −8 down
[8] = basal RPMI8226 mitochondrial membrane potential changes, profiling panel, cell-based, JC-1 fluorescence, 24 h, 100 nL compound (AID 1169); details: RPMI8226 myeloma, JC-1 mitochondrial potential fluorescence, higher = more signal
[9] = basal MM1S mitochondrial membrane potential changes, profiling panel, cell-based, JC-1 fluorescence, 24 h, 100 nL compound (AID 1170); details: higher = more signal
[10] = A549 lung cancer cell viability effects, profiling panel, resazurin fluorescence, 24 h, PK04 Diversity Set (AID 1171); details: higher = more signal, called active from +8 up or from −8 down
Note: test concentration not given here.

| SMILES | z-score [1] | z-score [2] | z-score [3] | z-score [4] | z-score [5] | z-score [6] | z-score [7] | z-score [8] | z-score [9] | z-score [10] |
| --- | --- | --- | --- | --- | --- | --- | --- | --- | --- | --- |
| C=CC[C@@]1(C(=O)NCCCOC)N=C(c2ccc(OCCCO)cc2)O[C@@H]1c1ccccc1CN=[N+]=[N-] | -0.287 | 0.532 | 0.569 | -0.459 | -0.885 | 2.5 | 0.738 (inactive) | -0.728 | 0.0149 | 0.41 (inactive) |
| C=CCNC(=O)[C@@H]1[C@H]2C(=O)O[C@H](c3ccccc3)[C@H](c3ccccc3)N2[C@H](c2ccc(OCCO)cc2)[C@@]12C(=O)N(C(=O)OCCOC)c1ccccc12 | -0.514 | 0.484 | 0.332 | 0.374 | -0.562 | 2.15 | 0.89 (inactive) | -1.05 | 0.332 | -0.0659 (inactive) |
| C=CCC(OC(C)=O)[C@@H]1[C@@H](N(Cc2ccc(-c3ccccc3)cc2)C(=O)Cc2ccc(OC)cc2)c2cc(OCCCO)ccc2N1C(=O)c1ccc2ccccc2c1 (stereo not given in full) | -0.186 | 0.407 | -0.437 | -1.12 | -0.807 | 1.87 | -0.81 (inactive) | 1.08 | 0.383 | -0.0027 (inactive) |
| C[C@@]1([C@@H](NS(=O)(=O)c2cccc3cccnc23)c2ccc(-c3ccccc3)cc2)C[C@H]1C1CCCCC1 | -1 | -0.516 | -1.04 | -1.28 | -1.08 | -1.46 | -0.399 (inactive) | 0.698 | -1.72 | -0.892 (inactive) |
| CC1CC/C=C\[C@H]2OC34C=CCN(C(C)C)C(=O)[C@H]3N(C(C)CO)C(=O)[C@@H]4C2C(=O)O1 (stereo not given in full) | -0.784 | 0.534 | 0.517 | -0.245 | 0.819 | 0.674 | 0.164 (inactive) | 0.851 | -0.869 | 0.574 (inactive) |
| COCCOC(=O)N1C(=O)[C@@]2(c3cc(C#CC4=CCCCC4)ccc31)[C@H](c1ccc(O)cc1)N1[C@H](c3ccccc3)[C@H](c3ccccc3)OC(=O)[C@H]1[C@@H]2C(=O)N1CCc2cc(OC)c(OC)cc2C1 | -0.565 | -0.154 | -0.493 | 0.0055 | -1.33 | 0.0573 | 1.8 (inactive) | -1.11 | -0.432 | 0.0836 (inactive) |
| O=C1NC(=O)C2C1C=CC(C(O)c1ccc(F)cc1)N2Nc1ccc(Cl)cc1Cl (stereo not given) | -2.35 | -0.275 | -3.57 | -2.88 | -2.29 | -3.47 | -0.472 (inactive) | -0.0645 | 0.174 | -2.11 (inactive) |
| COC(=O)[C@@]1(Cc2ccc(F)cc2)[C@H]2c3cc(C(=O)N4CCCC4)n(Cc4ccc(OC(F)(F)F)cc4)c3C[C@H]2CN1C(=O)c1ccccc1 | -1.21 | -0.749 | 0.0322 | -1.04 | -0.55 | -0.269 | -1.35 (inactive) | -0.603 | -0.787 | -0.165 (inactive) |
| CN(C)CCCCCCNC(=O)[C@@H]1C[C@@H]2C(=O)N[C@@H](CCCC[N+](C)(C)C)C(=O)N2[C@@H]1c1cccc(OCCO)c1 | -0.188 | -0.015 | 0.413 | 0.232 | 0.799 | 1.37 | -0.225 (inactive) | -0.567 | 0.0992 | -0.646 (inactive) |
| CC(C)C(=C=CC[C@H](O)c1cccc(OCCO)c1)C[C@H](O)c1ccccn1 | 1.65 | -0.0875 | 0.731 | 0.301 | 0.942 | 0.807 | 0.259 (inactive) | 0.509 | -0.803 | 1.26 (inactive) |
| CCCCC=C[C@@H](NC(=O)C(C)(C)C)c1ccccc1 | -2.66 | -0.688 | -5.19 | -3.26 | -4.72 | -4.78 | -0.576 (inactive) | -0.895 | -2.82 | -0.938 (inactive) |
| O=C(NCCN1CCOCC1)[C@@H]1c2ccccc2C(=O)N(CC23CC4CC(CC(C4)C2)C3)[C@H]1c1ccc(CO)cc1 | -0.0791 | 1.43 | 0.45 | -0.846 | -0.327 | 2.95 | -0.634 (inactive) | 0.434 | -0.388 | 1.8 (inactive) |
| COC(=O)[C@@]1(Cc2ccc(F)cc2)[C@H]2c3cc(C(=O)N4CCCC4)n(C[C@H](O)CO)c3C[C@H]2CN1C(=O)c1ccccc1 | -1.21 | 0.24 | -0.674 | -0.26 | -1.07 | -0.438 | -1.11 (inactive) | -0.663 | -0.371 | 0.467 (inactive) |
| COc1ccc(C(=O)Nc2cccc(CN3C(=O)[C@]4(O[C@H](CC(=O)N(CCO)Cc5ccccc5)[C@@H]([Si](C)(C)c5ccc(OC)cc5)[C@@H]4C)c4ccccc43)c2)cc1 | -0.983 | 0.385 | -0.801 | -0.829 | -3.92 | 0.52 | 1.3 (inactive) | -0.877 | -1.51 | -1.51 (inactive) |
| COCCOC(=O)N1C(=O)[C@@]2(c3cc(C#CCCO)ccc31)[C@H](c1ccc(O)cc1)N1[C@H](c3ccccc3)[C@H](c3ccccc3)OC(=O)[C@H]1[C@@H]2C(=O)NC[C@H](O)c1ccccc1 | 1.7 | 0.617 | 1.2 | 0.0034 | -0.409 | -0.424 | -1.55 (inactive) | -0.429 | -0.841 | 0.908 (inactive) |

— PubChem BioAssay
